Assay outcomes (PubChem BioAssay)
TDP1 cell noCPT: qHTS for Inhibitors of human tyrosyl-DNA phosphodiesterase 1 (TDP1): qHTS in cells in absence of CPT; DT40 Tdp1-/- hTDP1 cells, no CPT, ATP luminescence, 48 h; AID 686978, 2013; 420,000 tested, 15% active; Potency, µM (series often up to 46.2 µM), for the others: top-dose activity change, negative = growth inhibition, actives largely listed as inhibitors; also: nearly all actives have a fitted effect of over 55% in size
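No-CPT arm: Tdp1-/-;hTDP1 DT40 cells (400/well) plus compounds, incubated ≥48 hr at 37 °C. Readout CellTiter-Glo luminescence.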
HT1080 IDH1KD tx: qHTS for induction of synthetic lethality in tumor cells producing 2HG: qHTS for the HT-1080-IDH1KD cell line | 360,000 tested, 2% active | Potency, µM (top dose mostly 46.1 µM), inactives show at the top dose activity, negative = toxicity, actives largely listed as cytotoxic | HT-1080 IDH1 knockdown viability, ATP luminescence, 48 h | AID 686971, 2013;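 also: 0% = DMSO wells and -100% = cell-free medium wells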
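After a 2 h attachment period, IDH1KD HT-1080 cells took pin-transferred compound for 48 h at 37 °C; ATP-based luminescence after 10 min room-temperature reagent incubation reported viability.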
TDP1 cell CPT: qHTS for Inhibitors of human tyrosyl-DNA phosphodiesterase 1 (TDP1): qHTS in cells in presence of CPT; chicken DT40 Tdp1-/-;hTDP1 cells + 20 nM CPT, ATP luminescence, 48 h; Potency, µM (doses to about 46.2 µM), for the others: at the top dose activity change, negative = growth inhibition, actives largely listed as inhibitors; 420,000 tested, 12% active; also: nearly all actives have a fitted effect of over 55% in size
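Chicken DT40 Tdp1-/- cells complemented with human TDP1, 400 cells/well, exposed to compounds plus 20 nM camptothecin for at least 48 h at 37 C; viability read as ATP content by CellTiter-Glo luminescence.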
KB-V1 cytotox: qHTS assay for MDR1-selective chemotherapeutics: Primary screen using the drug-selected MDR subline cells KB-V1 | AID 1347076, 2019 | KB-V1 MDR cells viability, CellTiter-Glo, 72 h | Potency, µM (doses to about 46.1 µM), hits mostly cytotoxic | 400,000 tested, 3.4% active; also: nearly all actives have a fitted effect of over 60% in size
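Cells of the MDR subline KB-V1 are plated, dosed with compound at multiple concentrations, and incubated 72 h at 37 degrees C; CellTiter-Glo is then added and luminescence read after 10 min.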
KB-3-1 cytotox: qHTS assay for MDR1-selective chemotherapeutics: Primary screen using the parental adenocarcinoma cell KB-3-1. 400,000 tested, 1.4% active. KB-3-1 viability, CellTiter-Glo ATP luminescence, 72 h. Potency, µM (series often up to 46.1 µM), most hits filed as cytotoxic; also: nearly all actives have a fitted effect of over 60% in size
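KB-3-1 cells, DMEM (no phenol red) + 10% FBS; compound by pin transfer, 72 h, 37 °C. Readout: CellTiter-Glo luminescence after 10 min. Data normalized, curve-fitted.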
HT1080-NT tox: qHTS for induction of synthetic lethality in tumor cells producing 2HG: qHTS for the HT-1080-NT fibrosarcoma cell line; Potency, µM (doses to about 46.1 µM), for the others: top-dose activity, negative = less viability, most hits filed as cytotoxic; 360,000 tested, 1.6% active; AID 686970, 2013; HT-1080-NT fibrosarcoma viability, CellTiter-Glo ATP luminescence, 48 h;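 also: NT is the 2HG producing partner of a matched IDH1 knockdown line; 0% = DMSO-treated cells and -100% = media-only wells without cells; nearly all actives have a fitted effect of over 55% in size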
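Compounds were tested in concentration-response format on HT-1080-NT cells for 48 hours at 37 degrees C. Cell viability came from CellTiter-Glo luminescence; curves were classified by r2, response magnitude and activity.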
* = called active by the depositor; i = inactive; ? = inconclusive; · = no result shown. A selection: hits, their analogues and other compounds. The true share with any hit is near 19%. Calls follow the shape of the dose curve; as a rule, active = well fitted curve in the direction sought with a large enough effect; inconclusive = small, poorly fitted or top-dose-only effect, or another doubt; inactive = no such curve, though single readings can be large; an effect the other way counts as inactive or inconclusive. Unless noted, % is scaled to controls: 0 for no effect and ±100 for the full control effect; potency is read from the fitted curve at half-maximal effect.

SMILES | TDP1 cell noCPT | HT1080 IDH1KD tx | TDP1 cell CPT | KB-V1 cytotox | KB-3-1 cytotox | HT1080-NT tox
Cc1ccc(Cn2nnnc2CN2CCC(NC(=O)c3ccccc3F)CC2)cc1 | ? | 9% | ? | i | i | 8%
COc1ccc(O)c(/C=N/Nc2nc(C)cc(-c3ccccc3)n2)c1 | ? | ? | ? | ? | i | ?
COc1ccc([N+](=O)[O-])cc1N(CC(=O)NC(C(C)C)C(C)C)S(C)(=O)=O | -18% | 0% | -1% | i | i | 4%
COc1cccc(Cc2nc3cccnc3n2C2CCN(Cc3ccc(C)s3)CC2)c1 | -1% | · | -4% | · | · | ·
Cc1ccc(CN(C(=O)c2csnn2)C(C(=O)NC2CCCC2)c2cccnc2)cc1 (centres undefined) | -10% | 0% | -17% | i | i | -1%
CSCCC(NS(=O)(=O)c1ccc(C)cc1)C(=O)NC1CCCCCC1 (centres undefined) | 21µM* | 7% | ? | i | i | 0%
O=C(CSc1nc2c(sc3ccccc32)c(=O)n1Cc1ccco1)NCC1CCCO1 (centres undefined) | -72% | -7% | ? | i | i | -9%
C[C@@H]1CN([C@@H](C)CO)C(=O)CCCn2nncc2CO[C@@H]1CN(C)C(=O)Nc1ccc(N2CCN(C)CC2)cc1 | 3% | 5% | 6% | i | i | 3%
Nc1nc2ccccc2cc1-c1cccs1 | 4% | 15% | -5% | i | i | 5%
COc1cccc(C(=O)Nc2c(C(=O)NC(C)(C)C)oc3ccccc23)c1 | ? | · | 18µM* | i | i | ·
CCOc1cccc(C2C(C(=O)c3ccc(C)o3)=C(O)C(=O)N2Cc2ccccc2)c1 (centres undefined) | 5% | 15% | ? | 8.2µM* | i | 13%
Cc1ccc(-c2csc(NC(=O)c3c(C)noc3C)n2)s1 | 4.1µM* | ? | 5.2µM* | i | i | -1%
Cc1ccc2c(c1)c1c(n2CC(O)CNC2CCCC2)CCCC1 (centres undefined) | ? | -14% | ? | 21µM* | ? | ?
CCOc1ccc(-c2oc3cc(Cl)ccc3c(=O)c2O)cc1OC | · | · | · | ? | i | ·
COc1ccc(N2C(=O)/C(=C/c3ccc([N+](=O)[O-])cc3)N=C2C)c(OC)c1 | 2.1µM* | 0% | 3.7µM* | i | i | 10%
CCC(=O)N1CCc2cc(S(=O)(=O)CCC(=O)Nc3ccc(OC)c(OC)c3)ccc21 | 26% | 8% | 5% | i | i | 3%
NC(=NCCc1ccccc1)NS(=O)(=O)c1ccc(F)cc1 | ? | 2% | -15% | 16µM* | i | -9%
O=C(Nc1ncccn1)c1cccc(F)c1 | 32% | -4% | -1% | i | i | 0%
O=C(COc1ccc(Cl)cc1Br)Nc1ccccc1N1CCCC1 | ? | -5% | 21µM* | ? | ? | -8%
OC(COc1ccccc1)CN1CCC(Cc2ccccc2)CC1 (centres undefined) | -17% | -10% | 5% | i | i | -9%
CCCCC[C@H](C)N1C[C@@H](COCc2ccccc2)Oc2cc(N3CC[C@H](O)C3)ccc2S1(=O)=O | ? | ? | ? | ? | i | ?
Cc1ccc(Cl)cc1-c1cc(C(=O)N2CCc3ccccc3C2)[nH]n1 | ? | -7% | 16µM* | i | i | -2%
O=C(CC1C(=O)CCCC1=O)c1ccccc1 | ? | ? | 13µM* | i | i | ?
CCOC(=O)N1CCN(C(=O)c2cn(C)c(=O)c3c2c2ccccc2n3C)CC1 | 25µM* | ? | ? | i | ? | ?
Cc1cc(NS(=O)(=O)c2ccc(NC(=O)COc3cc(C)c(Br)cc3C(C)C)cc2)no1 | ? | · | ? | i | i | ·
SMILES | TDP1 cell noCPT | HT1080 IDH1KD tx | TDP1 cell CPT | KB-V1 cytotox | KB-3-1 cytotox | HT1080-NT tox
CC(=O)NCCC(=O)Nc1cc(S(=O)(=O)N2CCCCC2)ccc1N1CCCCC1 | 23µM* | 1% | ? | i | i | 2%
COc1ccc(Cn2nnc(C(=O)Nc3cc(OC)ccc3OC)c2N)cc1 | ? | · | 18µM* | i | ? | ·
COc1ccc(N2CCN(C(=O)CCS(=O)(=O)c3ccc(C)cc3)CC2)cc1 | -29% | 3% | ? | ? | i | 0%
CCN1C(=NCc2ccccc2)N[C@@H](c2ccccc2)[C@H](C(=O)OC)[C@H]1C | -27% | 0% | ? | i | i | 25%
CCc1cc(/C(Cc2csc(C)n2)=N/O)c(O)cc1O | 23µM* | -3% | ? | ? | ? | -9%
CCC(=O)N1CCc2cc(S(=O)(=O)NCCC(=O)Nc3ccc(N(CC)CC)cc3C)ccc21 | 23µM* | · | ? | i | i | ·
O=C(NC1CCCCCC1)C1CCN(C(=O)c2ccc(Br)cc2)CC1 | 15µM* | -2% | 21µM* | i | i | -1%
Cc1ccc(NC(=O)c2c(C)cc(C)nc2SCC(=O)Nc2ccc(Br)cc2)cc1 | ? | · | ? | i | i | ·
C=CCOC(=O)C1=C[C@H](c2ccc(C(F)(F)F)cc2)[C@@H](CCCO)[C@H](OCC)O1 | ? | 2% | 23µM* | i | i | -2%
Cc1cccc(N2CCN(C(=O)CCS(=O)(=O)c3ccc4c(c3)NC(=O)CO4)CC2)c1C | ? | -4% | ? | i | i | -11%
Cc1ccc(Cl)cc1-c1cc(C(=O)Nc2ccc(F)cc2)[nH]n1 | 21µM* | ? | 23µM* | ? | ? | ?
